Source: PubChem (National Center for Advancing Translational Sciences (NCATS))
HT1080 IDH1KD tx: toxicity to HT-1080 IDH1 knockdown cells (counter line). HT-1080 IDH1 knockdown viability, ATP luminescence, 48 h. Potency, µM (titrated, usually from 46.1 µM), inactives show top-dose activity, negative = toxicity, most hits filed as cytotoxic. actives 2% (n = 360,000);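 further: potency means the concentration at half of the fitted maximal effect; 0% = DMSO wells and -100% = cell-free medium wells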
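Viability of IDH1-knockdown HT-1080 fibrosarcoma cells was assessed by CellTiter-Glo after 48 h at 37 °C with titrated compound; concentration-effect curves were classified by fit quality and response size.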
IL1B secr inh: inflammasome signaling inhibition, IL-1 beta readout; THP-1 LPS/ATP IL-1B secretion, AlphaLISA, 16 h; stronger effect = lower value; activity change, % at 57.5 µM; actives 4.7% (n = 360,000); AID 743279; in the data active means activity change below about -50%; inconclusive means mostly about -30% to -49%
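THP-1 cells pretreated 1 hr with compounds (up to 57.5 uM final), then stimulated with LPS (250 ng/mL final) plus ATP (1.25 mM final); secreted IL-1B measured by AlphaLISA after 16 hr, decreased signal indicating inhibition.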
HT1080-NT tox: kills 2HG-producing HT-1080-NT fibrosarcoma cells; actives 1.6% (n = 360,000); Potency, µM (series often up to 46.1 µM), inactives show at the top dose activity, negative = less viability, most hits filed as cytotoxic; AID 686970; HT-1080-NT fibrosarcoma viability, CellTiter-Glo ATP luminescence, 48 h;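 further: NT is the 2HG producing partner of a matched IDH1 knockdown line; potency means the concentration at half of the fitted maximal effect; 0% = DMSO-treated cells and -100% = media-only wells without cells; nearly all actives have a fitted effect of over 55% in size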
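Compounds were tested in concentration-response format on HT-1080-NT cells for 48 hours at 37 degrees C. Cell viability came from CellTiter-Glo luminescence; curves were classified by r2, response magnitude and activity.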
KB-3-1 tox: kills parental KB-3-1 adenocarcinoma cells | KB-3-1 viability, CellTiter-Glo ATP luminescence, 72 h | Potency, µM (titrated, usually from 46.1 µM), usual class: cytotoxic | actives 1.4% (n = 400,000) | AID 1347075; further: potency means the concentration at half of the fitted maximal effect; nearly all actives have a fitted effect of over 60% in size
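KB-3-1 cells, DMEM (no phenol red) + 10% FBS; compound by pin transfer, 72 h, 37 °C. Readout: CellTiter-Glo luminescence after 10 min. Data normalized, curve-fitted.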
KB-V1 MDR tox: KB-V1 MDR subline cytotoxicity; KB-V1 MDR cells viability, CellTiter-Glo, 72 h; Potency, µM (top dose mostly 46.1 µM), usual class: cytotoxic; actives 3.4% (n = 400,000); AID 1347076; further: potency means the concentration at half of the fitted maximal effect; nearly all actives have a fitted effect of over 60% in size
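Readout: CellTiter-Glo luminescence, 10 min after addition. Cells: KB-V1 MDR subline, 72 h at 37 degrees C with compound. Analysis: corrected, normalized data fitted to concentration-effect curves.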
* hit, by the source's call; ! = not active in a repeat; [ ] = remark or other dose. This is a sample that favours compounds with a hit; in the whole collection about 8.8% have one here. Unless noted, the call rests on the fitted dose curve; in most records, active means well fitted curve in the direction sought with a large enough effect; inconclusive means small, poorly fitted or top-dose-only effect, or another doubt; inactive means no such curve, though single readings can be large; an effect the other way counts as inactive or inconclusive. Unless noted, on the % scale 0 is the no-effect control and ±100 the full control effect.

Screening CC(=O)Nc1cc(-c2ccccc2N(C)C)cn2c(-c3cccc(C(F)(F)F)c3)cnc12 returned HT1080 IDH1KD tx inconclusive, IL1B secr inh -21, HT1080-NT tox inconclusive, KB-3-1 tox inactive and KB-V1 MDR tox inactive.
C#CCOCCOCCOCCNc1nc(N2CCN(C(=O)[C@H]([C@@H](C)CC)n3cc([C@@H](N)CC(C)C)nn3)CC2)nc(N2CCN(C(=O)[C@H]([C@@H](C)CC)n3cc([C@@H](N)CC(C)C)nn3)CC2)n1 was read as HT1080 IDH1KD tx 3%, IL1B secr inh -15, HT1080-NT tox 1%, KB-3-1 tox inactive and KB-V1 MDR tox inconclusive.
C=C1NN(C(C)C(=O)O)C(=O)N1c1ccc(OCc2ccccc2)cc1 (stereo not drawn) was read as KB-3-1 tox inactive and KB-V1 MDR tox inactive.
S=C(Nc1ccccc1)NC1CCN(Cc2ccccc2)CC1 was read as HT1080 IDH1KD tx -7%, IL1B secr inh -27, HT1080-NT tox -6%, KB-3-1 tox inactive and KB-V1 MDR tox inconclusive.
Screening C=C1C(=O)O[C@H]2[C@H]1[C@H](OC(=O)/C(C)=C\C)C[C@]1(CO1)[C@@H]1[C@H](OC(C)=O)C=C(C)[C@]21O returned HT1080 IDH1KD tx inconclusive, IL1B secr inh -104*, HT1080-NT tox 5%, KB-3-1 tox inactive and KB-V1 MDR tox inactive.
Screening CN1CCCC1CCOC(C)(c1ccccc1)c1ccc(Cl)cc1 (stereo not drawn) returned HT1080 IDH1KD tx inconclusive, IL1B secr inh inconclusive, HT1080-NT tox 16µM*, KB-3-1 tox inactive and KB-V1 MDR tox inconclusive.
For CC(=O)Oc1ccccc1/C=C/c1ccc2ccccc2[n+]1C the results were HT1080 IDH1KD tx inconclusive, IL1B secr inh -57*, HT1080-NT tox inconclusive, KB-3-1 tox inactive and KB-V1 MDR tox inactive.
Screening COc1ccc(OC)c(C2CC(=O)c3c([nH]c(C(=O)OCC4CCCO4)c3C)C2)c1 (stereo not drawn) returned HT1080 IDH1KD tx -15%, IL1B secr inh -21, HT1080-NT tox -11%, KB-3-1 tox 9.2µM* and KB-V1 MDR tox inconclusive.
Screening CCCCCCCCN1C(=O)[C@H](CC(=O)NCc2cccc(C(F)(F)F)c2)C[C@@]2(C(=O)OCC)CCCC=C12 returned HT1080 IDH1KD tx 15µM*, IL1B secr inh -53*, HT1080-NT tox -27%, KB-3-1 tox inconclusive and KB-V1 MDR tox inconclusive.
COc1ccc(NC(=O)c2c3c(nc4ccccc24)CCC3)cc1 was read as HT1080 IDH1KD tx -11%, IL1B secr inh -4, HT1080-NT tox 2%[9.24 µM], KB-3-1 tox inactive and KB-V1 MDR tox inactive.
For COc1ccc(OC)c(CN2C(=O)c3ccccc3C2c2nnnn2C2CCCC2)c1 (stereo not drawn) the results were HT1080 IDH1KD tx 16%, IL1B secr inh 35, HT1080-NT tox 1%, KB-3-1 tox inactive and KB-V1 MDR tox inactive.
Screening CCOC(=O)/C=C/C(=O)Nc1ccccc1C(=O)NC1CCCCC1 returned HT1080 IDH1KD tx inconclusive, IL1B secr inh -51*, HT1080-NT tox -8%, KB-3-1 tox inactive and KB-V1 MDR tox inactive.
COc1ccc(/C=N/NC(=O)c2ccc3ccccc3c2)cc1OS(=O)(=O)c1ccc(NC(C)=O)cc1 was read as HT1080 IDH1KD tx inconclusive, IL1B secr inh -12, HT1080-NT tox 6.3µM*, KB-3-1 tox inconclusive and KB-V1 MDR tox inactive.
Screening O=C(Nc1ccc(Br)cc1F)c1cc2nc(-c3ccco3)cc(C(F)(F)Cl)n2n1 returned KB-3-1 tox inactive and KB-V1 MDR tox inconclusive.
CC(C)(C)C1=CC(O)(c2ccccc2)C=C(C(C)(C)C)C1=O was read as HT1080 IDH1KD tx -14%, IL1B secr inh 6, HT1080-NT tox -27%, KB-3-1 tox inactive and KB-V1 MDR tox inactive.
For COc1ccc(CCN(Cc2cc3cc(C)cc(C)c3nc2Cl)C(=O)C2CC2)cc1 the results were HT1080 IDH1KD tx inconclusive, IL1B secr inh -69*, HT1080-NT tox inconclusive, KB-3-1 tox inconclusive and KB-V1 MDR tox inconclusive.
Screening Cc1cc(SCc2ccccc2)nc(=O)[nH]1 returned HT1080 IDH1KD tx 11%, IL1B secr inh -3, HT1080-NT tox 11%, KB-3-1 tox inactive and KB-V1 MDR tox inactive.
